Measurements reported in PubChem BioAssay (NCATS).
Inconclusive results are not listed. Activity calls are given as the source filed them. Calls follow the shape of the dose curve; as a rule, active = well fitted inhibition curve with a large enough effect; inconclusive = small, poorly fitted or top-dose-only effect; inactive = flat fitted curve, though single readings scatter.

Key:
CRL-7250 = normal cell line; experiment: Cytotoxic Profiling of Annotated Libraries Using Quantitative High-Throughput Screening (AID 1296008); conditions: Five cell lines viability, CellTiter-Glo ATP luminescence, 48-72 h; max response: active compounds read low; as to max response: % is scaled to controls: 0 for no effect and ±100 for the full control effect
Summary of the method: (§1)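 Compounds were pin-transferred onto cells and incubated 48 or 72 hr at 37 degree Celsius, 95% humidity. CellTiter-Glo was added, plates sat 10 min at room temperature, then ATP-coupled luminescence was imaged as the viability read-out.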

HEK293 = experiment: as above; conditions: Five cell lines viability, CellTiter-Glo ATP luminescence, 48-72 h; max response: active compounds read low
Summary of the method: as §1

HaCat [1] = experiment: as above; conditions: Five cell lines viability, CellTiter-Glo ATP luminescence, 48-72 h; max response: active compounds read low
Summary of the method: as §1

KB-3-1 = experiment: as above; conditions: Five cell lines viability, CellTiter-Glo ATP luminescence, 48-72 h; max response: active compounds read low
Summary of the method: as §1

NIH3T3 = experiment: as above; conditions: Five cell lines viability, CellTiter-Glo ATP luminescence, 48-72 h; max response: active compounds read low
Summary of the method: as §1

HACAT [2] = experiment: qHTS assay to identify novel small-molecules to repurpose for Merkel cell carcinoma treatment (AID 1296009); conditions: MCC and control cell lines, CellTiter-Glo viability, 72 h; at 44.8 µM (top of the series) unless noted
Summary of the method: (§2)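 Luminescence from CellTiter-Glo, read 10 min after addition at room temperature, reported viability following a 72 hr, 37 degree celsius treatment with NPC or MIPE compounds in titration; values normalized to plate controls.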

HEK293T = experiment: as above; conditions: MCC and control cell lines, CellTiter-Glo viability, 72 h; series mostly up to 44.8 µM
Summary of the method: as §2
Also: nearly all actives have a fitted effect of over 60% in size.

C=C1CCC2C(C)(CO[C@@H]3O[C@H](CO)[C@@H](O)[C@H](O)[C@H]3O)C(O)CCC2(C)C1C(=O)CC1=CCOC1=O (some centres undefined)
inactive: max response (CRL-7250) -10.6% | outcome (HEK293) | outcome (HaCat [1]) | max response (KB-3-1) 4.59% | max response (NIH3T3) 1.1% | outcome (HACAT [2]) inactive [at 17.4 µM] | Potency (HEK293T)

CC(=O)C1CCC2(C)C3=C(CCC12C)C1(C)CCC(=O)C(C)(C)C1CC3 (centres undefined)
inactive: max response (CRL-7250) -8.18% | outcome (HEK293) | outcome (HaCat [1]) | outcome (KB-3-1) | max response (NIH3T3) -0.504% | outcome (HACAT [2]) | Potency (HEK293T)

O=C(O)c1cc(O[C@@H]2O[C@H](CO[C@@H]3OC[C@@H](O)[C@H](O)[C@H]3O)[C@@H](O)[C@H](O)[C@H]2O)c2ccccc2c1O
inactive: max response (CRL-7250) 3.92% | outcome (HEK293) | outcome (HaCat [1]) | outcome (KB-3-1) | max response (NIH3T3) -7.85% | outcome (HACAT [2]) inactive [at 17.4 µM] | Potency (HEK293T)

CN1CCC(c2c[nH]c3ccc(NC(=O)c4ccc(F)cc4)cc23)CC1
inactive: max response (CRL-7250) -9.85% | outcome (HEK293) | outcome (HaCat [1]) | max response (KB-3-1) 7.4% | max response (NIH3T3) -0.678% | outcome (HACAT [2]) | Potency (HEK293T)

C[C@@H]1O[C@@H](O[C@H]2[C@H](OC(=O)[C@]34CCC(C)(C)C[C@H]3C3=CCC5[C@@]6(C)C[C@H](O)[C@H](O[C@@H]7O[C@H](CO[C@@H]8OC[C@H](O)[C@H](O)[C@H]8O)[C@@H](O)[C@H](O)[C@H]7O)C(C)(C)C6CC[C@@]5(C)[C@]3(C)C[C@H]4O)OC[C@@H](O)[C@@H]2O)[C@H](O)[C@H](O[C@@H]2OC[C@](O)(CO)[C@H]2O)[C@H]1O[C@@H]1OC[C@H](O)[C@H](O[C@@H]2OC[C@@H](O)[C@H](O)[C@H]2O)[C@H]1O (some centres undefined)
inactive: max response (CRL-7250) -6.86% | outcome (HEK293) | outcome (HaCat [1]) | outcome (KB-3-1) | max response (NIH3T3) -1.57% | outcome (HACAT [2]) inactive [at 9.27 µM] | outcome (HEK293T) inactive [at 9.27 µM]

CC(=O)OC[C@@]12[C@H](O)C[C@@H](C)[C@]3(C[C@@H](c4ccoc4)OC3=O)[C@H]1C[C@H](O)C[C@]21CO1
inactive: outcome (CRL-7250) | outcome (HEK293) | outcome (HaCat [1]) | outcome (KB-3-1) | outcome (NIH3T3) | outcome (HACAT [2]) inactive [at 17.4 µM] | Potency (HEK293T)

CC(=O)c1c(O)cc2cccc3c2c1CC(C)(O)O3 (centres undefined)
inactive: outcome (CRL-7250) | outcome (HEK293) | outcome (HaCat [1]) | max response (KB-3-1) 4.55% | max response (NIH3T3) -0.44% | outcome (HACAT [2]) | Potency (HEK293T)

C[C@@H]1O[C@@H](O[C@H]2[C@H](OC(=O)[C@]34CCC(C)(C)C[C@H]3C3=CCC5[C@@]6(C)C[C@H](O)[C@H](O[C@@H]7O[C@H](CO)[C@@H](O[C@@H]8O[C@H](CO)[C@@H](O)[C@H](O)[C@H]8O)[C@H](O)[C@H]7O)[C@@](C)(CO)C6[C@H](O)C[C@@]5(C)[C@]3(C)C[C@H]4O)OC[C@H](O)[C@@H]2O)[C@H](O)[C@H](O)[C@H]1O[C@@H]1OC[C@@H](O)[C@H](O[C@@H]2OC[C@](O)(CO)[C@H]2O)[C@H]1O (some centres undefined)
inactive: max response (CRL-7250) 4.17% | outcome (HEK293) | outcome (HaCat [1]) | outcome (KB-3-1) | max response (NIH3T3) 4.2% | outcome (HACAT [2]) inactive [at 9.27 µM] | outcome (HEK293T) inactive [at 9.27 µM]

CCC1CC2C(C)=CC3CCCCC3C2(C)C2(OC(=O)C(C)(O)OC2=O)O1 (centres undefined)
inactive: max response (CRL-7250) 0.081% | outcome (HEK293) | outcome (HaCat [1]) | outcome (KB-3-1) | max response (NIH3T3) 1.16% | outcome (HACAT [2]) | Potency (HEK293T)

COC(=O)C1=COC(O[C@@H]2O[C@H](CO)[C@@H](O)[C@H](O)[C@H]2O)/C(=C\COC(=O)c2ccc(OC3OC(CO)C(O)C(O)C3O)c(OC)c2)C1CC(=O)OCCc1ccc(O)cc1 (some centres undefined)
inactive: max response (CRL-7250) -6.94% | outcome (HEK293) | outcome (HaCat [1]) | outcome (KB-3-1) | max response (NIH3T3) 1.16% | outcome (HACAT [2]) inactive [at 9.27 µM] | outcome (HEK293T) inactive [at 9.27 µM]

CC(NCc1ccc(OCc2cccc(F)c2)cc1)C(N)=O (centres undefined)
inactive: outcome (CRL-7250) | outcome (HEK293) | outcome (HaCat [1]) | max response (KB-3-1) 9.7% | outcome (NIH3T3) | outcome (HACAT [2]) | Potency (HEK293T)

C[C@@H]1C/C=C/C=C\C=C\C=C\[C@H](O[C@@H]2O[C@H](C)[C@@H](O)[C@H](N)[C@@H]2O)C[C@@H]2O[C@](O)(C[C@@H](O)C[C@H]3O[C@@H]3/C=C/C(=O)O1)C[C@H](O)[C@H]2C(=O)O
inactive: max response (CRL-7250) 2.84% | outcome (HEK293) | outcome (HaCat [1]) | max response (KB-3-1) 3.12% | max response (NIH3T3) -11.8% | outcome (HACAT [2]) inactive [at 17.4 µM] | Potency (HEK293T)

CCC(CCO[C@@H]1O[C@H](CO[C@H]2OC[C@](O)(CO)[C@H]2O)[C@@H](O)[C@H](O)[C@H]1O)C(C)(C)O (some centres undefined)
inactive: max response (CRL-7250) -2.81% | outcome (HEK293) | outcome (HaCat [1]) | outcome (KB-3-1) | max response (NIH3T3) 1.97% | outcome (HACAT [2]) inactive [at 17.4 µM] | Potency (HEK293T)

C=CC(C)(O)CC/C=C(\C)C(=O)OC1CC2(C(=O)O)CCC3(C)C(=CCC4C5(C)CCC(OC6OC(COC7OCC(O)C(O)C7O)C(O)C(OC7OCC(O)C(O)C7O)C6OC6OC(CO)C(O)C(O)C6OC6OCC(O)C(O)C6O)C(C)(C)C5CCC43C)C2CC1(C)C (centres undefined)
inactive: max response (CRL-7250) 0.69% | outcome (HEK293) | outcome (HaCat [1]) | outcome (KB-3-1) | max response (NIH3T3) 1.8% | outcome (HACAT [2]) inactive [at 9.27 µM] | outcome (HEK293T) inactive [at 9.27 µM]

CC(=O)O[C@H]1[C@H](C)[C@@H](O)[C@H]2[C@@H]1C=C(C(=O)O)[C@H]1C[C@@H]3[C@H]([C@H]21)[C@H]1C(=O)O[C@@H]2CC[C@@]3(C)O[C@]1(O)[C@@H]2C
inactive: max response (CRL-7250) -0.589% | outcome (HEK293) | outcome (HaCat [1]) | max response (KB-3-1) 7.8% | outcome (NIH3T3) | outcome (HACAT [2]) inactive [at 17.4 µM] | Potency (HEK293T)

C[C@@H]1O[C@@H](O[C@H]2[C@H](O)[C@@H](C(=O)O)O[C@@H](O[C@H]3CC[C@@]4(C)C(CC[C@]5(C)C4CC=C4C6CC(C)(C)CC[C@]6(C(=O)O)CC[C@]45C)C3(C)C)[C@@H]2O[C@@H]2O[C@H](CO)[C@@H](O)[C@H](O)[C@H]2O)[C@H](O)[C@H](O)[C@H]1O (some centres undefined)
inactive: outcome (CRL-7250) | outcome (HEK293) | outcome (HaCat [1]) | outcome (KB-3-1) | max response (NIH3T3) 1.81% | outcome (HACAT [2]) inactive [at 9.27 µM] | outcome (HEK293T) inactive [at 9.27 µM]

CC(C#N)C(C)O[C@@H]1O[C@H](CO)[C@@H](O)[C@H](O)[C@H]1O (some centres undefined)
inactive: outcome (CRL-7250) | outcome (HEK293) | outcome (HaCat [1]) | outcome (KB-3-1) | outcome (NIH3T3) | outcome (HACAT [2]) | Potency (HEK293T)
